# From the supplement of paper PMC9942566
# Structures can show the parent of a compound that is named as a salt. ± gives the standard deviation of the averaged measurements.
# Test system: Serratia marcescens K904 PosmB-luxCDABE reporter (pMQ747)
# Test: PosmB-lux reporter fold induction (RLU/OD600 relative to no-compound control), highest over Biolog concentrations; higher = stronger Rcs reporter activation
# Settings: Biolog plate: PM11; well positions: C1-4; wild type K904; 4 h
# Protocol: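 Serratia marcescens K904 (wild type) or its isogenic ΔrcsB mutant, carrying the Rcs-dependent PosmB-luxCDABE reporter plasmid pMQ747, was grown in LB at OD600 0.1 in Biolog Phenotype MicroArray plates PM11-20 for 4 h at 30-32°C. Each compound is present at 3-4 proprietary concentrations (not stated); per the Fig. S1 legend the value given is the highest fold over those wells. Three independent trials.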
row,SMILES,PosmB-lux reporter fold induction
1,Cc1c(N)nc([C@H](CC(N)=O)NC[C@H](N)C(N)=O)nc1C(=O)N[C@H](C(=O)N[C@H](C)[C@@H](O)[C@H](C)C(=O)N[C@H](C(=O)NCCc1nc(-c2nc(C(=O)NCCC[S+](C)C)cs2)cs1)[C@@H](C)O)[C@@H](OC1OC(CO)C(O)C(O)C1OC1OC(CO)C(O)C(OC(N)=O)C1O)c1cnc[nH]1 (stereo not given in full) [Bleomycin],1.6 ± 0.14

# Same assay, conditions: Biolog plate: PM11; well positions: G9-12; wild type K904; 4 h
row,SMILES,PosmB-lux reporter fold induction
1,O=[Te]([O-])[O-].[K+].[K+] [Potassium tellurite],1.58 ± 0.69

# Same assay, conditions: Biolog plate: PM13; well positions: A9-12; wild type K904; 4 h
row,SMILES,PosmB-lux reporter fold induction
1,[Cl][Ni][Cl] [Nickel chloride],1.33 ± 0.21

# Same assay, conditions: Biolog plate: PM13; well positions: B9-12; wild type K904; 4 h
row,SMILES,PosmB-lux reporter fold induction
1,CCn1cc(C(=O)O)c(=O)c2cc3c(cc21)OCO3 [Oxolinic acid],2.12 ± 0.57

# Same assay, conditions: Biolog plate: PM13; well positions: C9-12; wild type K904; 4 h
row,SMILES,PosmB-lux reporter fold induction
1,[K+].[K+].[O]=[Cr](=[O])([O-])[O-] [Potassium chromate],2.55 ± 0.8

# Same assay, conditions: Biolog plate: PM13; well positions: E5-8; wild type K904; 4 h
row,SMILES,PosmB-lux reporter fold induction
1,CN[C@@H]1[C@@H](O)[C@@H](O[C@@H]2[C@@H](O)[C@H](O[C@H]3O[C@H]([C@@H](C)O)[C@@H](O)[C@H](O)[C@H]3N)[C@@H](N)C[C@H]2N)OC[C@]1(C)O [Geneticin (G418)],1.38 ± 0.22

# Same assay, conditions: Biolog plate: PM14; well positions: B5-8; wild type K904; 4 h
row,SMILES,PosmB-lux reporter fold induction
1,CCCCc1ccc(C(=O)O)nc1 [Fusaric acid],3.83 ± 1.8

# Same assay, conditions: Biolog plate: PM14; well positions: B9-12; wild type K904; 4 h
row,SMILES,PosmB-lux reporter fold induction
1,O=[As]([O-])([O-])[O-].[Na+].[Na+].[Na+] [Sodium arsenate],2.1 ± 0.74

# Same assay, conditions: Biolog plate: PM14; well positions: C9-12; wild type K904; 4 h
row,SMILES,PosmB-lux reporter fold induction
1,N#CO [Sodium cyanate],2.06 ± 0.13

# Same assay, conditions: Biolog plate: PM14; well positions: D1-4; wild type K904; 4 h
row,SMILES,PosmB-lux reporter fold induction
1,[Cl][Cd][Cl] [Cadmium chloride],1.35 ± 0.73

# Same assay, conditions: Biolog plate: PM14; well positions: D5-8; wild type K904; 4 h
row,SMILES,PosmB-lux reporter fold induction
1,O=C(O)CI [Iodoacetate],1.93 ± 0.39

# Same assay, conditions: Biolog plate: PM14; well positions: D9-12; wild type K904; 4 h
row,SMILES,PosmB-lux reporter fold induction
1,[Na+].[Na+].[O]=[Cr](=[O])([O-])[O][Cr](=[O])(=[O])[O-] [Sodium dichromate],1.55 ± 0.067

# Same assay, conditions: Biolog plate: PM14; well positions: G9-12; wild type K904; 4 h
row,SMILES,PosmB-lux reporter fold induction
1,O=[N+]([O-])[O-].[Na+] [Sodium nitrate],3.75 ± 1.3

# Same assay, conditions: Biolog plate: PM15; well positions: E9-12; wild type K904; 4 h
row,SMILES,PosmB-lux reporter fold induction
1,C[n+]1ccc(-c2cc[n+](C)cc2)cc1 [Methyl viologen],1.4 ± 0.25

# Same assay, conditions: Biolog plate: PM15; well positions: H1-4; wild type K904; 4 h
row,SMILES,PosmB-lux reporter fold induction
1,O=[N+]([O-])c1ncc[nH]1 [2-Nitroimidazole],1.17 ± 0.56

# Same assay, conditions: Biolog plate: PM16; well positions: C1-4; wild type K904; 4 h
row,SMILES,PosmB-lux reporter fold induction
1,CN(C)S(=O)(=O)N(SC(F)(Cl)Cl)c1ccccc1 [dichlofluanid],1.03 ± 0.34

# Same assay, conditions: Biolog plate: PM16; well positions: C9-12; wild type K904; 4 h
row,SMILES,PosmB-lux reporter fold induction
1,CCCCCCCCCCCCCCCC[n+]1ccccc1 [cetylpyridinium],1.47 ± 0.48

# Same assay, conditions: Biolog plate: PM16; well positions: D1-4; wild type K904; 4 h
row,SMILES,PosmB-lux reporter fold induction
1,"O=[N+]([O-])c1ccc(Cl)c([N+](=O)[O-])c1 [1-chloro-2,4-dinitrobenzene]",1.37 ± 0.54

# Same assay, conditions: Biolog plate: PM16; well positions: F1-4; wild type K904; 4 h
row,SMILES,PosmB-lux reporter fold induction
1,O=[Te]([O-])[O-].[K+].[K+] [potassium tellurite],1.75 ± 1.1

# Same assay, conditions: Biolog plate: PM16; well positions: F5-8; wild type K904; 4 h
row,SMILES,PosmB-lux reporter fold induction
1,O=[Se]([O-])[O-].[Na+].[Na+] [sodium selenite],1.03 ± 0.38

# Same assay, conditions: Biolog plate: PM17; well positions: A5-8; wild type K904; 4 h
row,SMILES,PosmB-lux reporter fold induction
1,NC(CCl)C(=O)O [b-chloro-L-alanine hydrochloride],1.57 ± 0.59

# Same assay, conditions: Biolog plate: PM17; well positions: B5-8; wild type K904; 4 h
row,SMILES,PosmB-lux reporter fold induction
1,CNC1CC(N)C(O)C(OC2OC(CO)C(O)C3OC4(OC(C(N)CO)C(O)C(O)C4O)OC23)C1O (stereo not given) [hygromycin B],1.46 ± 0.35

# Same assay, conditions: Biolog plate: PM17; well positions: C1-4; wild type K904; 4 h
row,SMILES,PosmB-lux reporter fold induction
1,Nc1ccncc1 [4-aminopyridine],10.2 ± 7.7

# Same assay, conditions: Biolog plate: PM17; well positions: D1-4; wild type K904; 4 h
row,SMILES,PosmB-lux reporter fold induction
1,CC1=C(C(=O)Nc2ccccc2)S(=O)(=O)CCO1 [oxycarboxin],2.25 ± 0.26

# Same assay, conditions: Biolog plate: PM17; well positions: D5-8; wild type K904; 4 h
row,SMILES,PosmB-lux reporter fold induction
1,"Nc1ncn[nH]1 [3-amino-1,2,4-triazole]",1.11 ± 0.18

# Same assay, conditions: Biolog plate: PM17; well positions: G1-4; wild type K904; 4 h
row,SMILES,PosmB-lux reporter fold induction
1,O=C(O)CCCc1ccc(N(CCCl)CCCl)cc1 [chlorambucil],1.34 ± 0.1

# Same assay, conditions: Biolog plate: PM18; well positions: C9-12; wild type K904; 4 h
row,SMILES,PosmB-lux reporter fold induction
1,Oc1c(Cl)c(Cl)c(Cl)c(Cl)c1Cl [pentachloro-phenol],1.04 ± 0.25

# Same assay, conditions: Biolog plate: PM18; well positions: E5-8; wild type K904; 4 h
row,SMILES,PosmB-lux reporter fold induction
1,[O-][I+3]([O-])([O-])O [sodium m-periodate],2.47 ± 0.4

# Same assay, conditions: Biolog plate: PM18; well positions: E9-12; wild type K904; 4 h
row,SMILES,PosmB-lux reporter fold induction
1,[Cl][Sb]([Cl])[Cl] [antimony (III) chloride],0.722 ± 0.067

# Same assay, conditions: Biolog plate: PM18; well positions: G1-4; wild type K904; 4 h
row,SMILES,PosmB-lux reporter fold induction
1,Oc1cc(Cl)ccc1Oc1ccc(Cl)cc1Cl [triclosan],1.45 ± 0.61

# Same assay, conditions: Biolog plate: PM18; well positions: G5-8; wild type K904; 4 h
row,SMILES,PosmB-lux reporter fold induction
1,"Nc1n[nH]c(N)n1 [3,5-diamino-1,2,4-triazole (Guanazole)]",1.96 ± 0.29

# Same assay, conditions: Biolog plate: PM18; well positions: H5-8; wild type K904; 4 h
row,SMILES,PosmB-lux reporter fold induction
1,Oc1ccccc1-c1ccccc1 [2-phenylphenol],2.88 ± 0.52

# Same assay, conditions: Biolog plate: PM18; well positions: H9-12; wild type K904; 4 h
row,SMILES,PosmB-lux reporter fold induction
1,CC1=CC(=O)c2c(O)cccc2C1=O [plumbagin],0.936 ± 0.027

# Same assay, conditions: Biolog plate: PM20; well positions: C5-8; wild type K904; 4 h
row,SMILES,PosmB-lux reporter fold induction
1,CN1[C@@H]2CC[C@H]1C[C@@H](OC(=O)C(CO)c1ccccc1)C2 (stereo not given in full) [atropine],2.56 ± 0.59

# Same assay, conditions: Biolog plate: PM20; well positions: E5-8; wild type K904; 4 h
row,SMILES,PosmB-lux reporter fold induction
1,CCCCCCCCCCCCNC(=N)N [dodine],1.94 ± 0.27

# Same assay, conditions: Biolog plate: PM20; well positions: F1-4; wild type K904; 4 h
row,SMILES,PosmB-lux reporter fold induction
1,O=c1cc(O)c2ccccc2o1 [4-hydroxyl-coumarin],2.25 ± 0.64

# Same assay, conditions: Biolog plate: PM20; well positions: G1-4; wild type K904; 4 h
row,SMILES,PosmB-lux reporter fold induction
1,O=C1C2CC=CCC2C(=O)N1SC(Cl)(Cl)Cl (stereo not given) [captan],2.3 ± 0.41

# Same assay, conditions: Biolog plate: PM20; well positions: G9-12; wild type K904; 4 h
row,SMILES,PosmB-lux reporter fold induction
1,Oc1cccc2cccnc12 [8-hydroxy-quinoline],2.7 ± 0.72

# Same assay, conditions: Biolog plate: PM20; well positions: H1-4; wild type K904; 4 h
row,SMILES,PosmB-lux reporter fold induction
1,O=C1C=C2C(=CCOC2O)O1 (stereo not given) [patulin],1.71 ± 0.23

# Same assay, conditions: Biolog plate: PM20; well positions: H5-8; wild type K904; 4 h
row,SMILES,PosmB-lux reporter fold induction
1,Cc1ccc(N(SC(F)(Cl)Cl)S(=O)(=O)N(C)C)cc1 [tolylfluanid],1.32 ± 0.14
